Consider 19 molecules from PubChem BioAssay (NCATS).

Structures are written as SMILES. Values without a mark were called inactive. Inconclusive results are not listed. The source made the active and inactive calls. Unless noted, the call rests on the fitted dose curve.

Assay [1] addresses Cytochrome P450 1A2 (Homo sapiens) (UniProt P05177). As to the kind of experiment: p450-cyp1a2 (AID 410). Further: potency means the concentration at half of the fitted maximal effect.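 On activity change, negative = inhibition: -100% = full effect of reference inhibitor.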 A digest of the protocol: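 Luminescent readout of luciferin formed from Luciferin-ME by human CYP1A2; data normalized against complete inhibition by 57 uM furafylline. Enzyme 20nM, substrate 100uM at Km, 100mM KPO4 buffer, 60 min reaction at room temperature.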
The target of assay [2] is Glucocorticoid receptor (Homo sapiens) (UniProt P04150). Nature of the assay: GR-GFP Redistribution (AID 450;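 active means compounds whose dose series gives a full or clear partial fitted curve of increased nuclear translocation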; further: potency means the concentration at half of the fitted maximal effect). The settings on record: U2OS GR-GFP nuclear translocation, laser cytometry, 2 h.
A short description of assay [3]: AP1 Signaling Pathway (AID 357; active means well fitted curve in either direction with a large enough effect, not every such curve was filed as active; further: on the % scale 0 is the no-effect control and ±100 the full control effect). In outline:
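AP-1-bla ME-180 cells with beta-lactamase reporter under AP-1 response element, stimulated with EC50 EGF; compounds titrated, 5 hours at 37 degrees Celsius. CCF4 read at 460/530 nm ratio; positive and negative modulators judged by AC50.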

Assay [4] is described as follows: NFAT Signaling Pathway (AID 444; active means well fitted curve in either direction with a large enough effect, not every such curve was filed as active;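 further: carbachol stimulus at about its EC50 of 1 µM final; on the % scale 0 is the no-effect control and ±100 the full control effect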). The settings on record: Jurkat NFAT-bla M1, carbachol, beta-lactamase ratio, 5 h. In outline: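 Read-out: CCF4 FRET ratio (460 nm/530 nm) after 1 h RT dye loading, used for %activity and AC50 from titration series. Cells: Jurkat NFAT-β-lactamase/M1 line, treated with compound plus 1 uM carbachol for 5 h, 37 °C.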
Assay [5] can be described thus: Stat Signaling Pathway (AID 446; active means well fitted curve in either direction with a large enough effect, not every such curve was filed as active;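 further: ME-180 cervical cancer cells given 40 pM IL-6 alongside compound; SIE-controlled beta-lactamase reporter measured as 460/530 nm FRET emission ratio; on the % scale 0 is the no-effect control and ±100 the full control effect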). A digest of the protocol:
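ME-180 cells carrying a SIE-driven beta-lactamase reporter are stimulated with 40 pM IL-6 for 5 h at 37C in the presence of compound. The 460/530 nm FRET substrate ratio is read after 2.5 h at RT. Data are normalised to 300 pM IL-6 and to 125 nM JAK inhibitor controls.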

Assay [6] in a line: Cell Viability - BJ (AID 421).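 Further: potency means the concentration at half of the fitted maximal effect; cells exposed to compound for 40 hours at 37 °C before readout.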 The settings on record: BJ fibroblast viability, qHTS. A digest of the protocol: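 Normal human BJ foreskin fibroblasts, 1500/well in complete medium, treated 40 hr at 37 °C. Cellular ATP by CellTiter-Glo luminescence; normalized to DMSO and 100 uM tamoxifen, AC50 from Hill fit.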
For orientation: Quantitative high-throughput screening tests each substance at several concentrations.

Assay [7] is described as follows: Cell Viability - Jurkat (AID 426;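 active means dose-dependent loss of cell ATP signal giving a full or clear fitted curve, ranked by lower potency value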; further: potency means the concentration at half of the fitted maximal effect). The settings on record: qHTS. In outline: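 qHTS, 1536-well; Jurkat E6-1, 5000 cells/well, complete medium; cpd 40 hr, 37 °C; CellTiter-Glo 20 min RT; luminescence. AC50 by Hill fit.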
The nature of assay [8]: Cell Viability - Hek293 (AID 427;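 active means compounds whose dose-response curve shows a full or clear partial loss of cell viability, called from curve shape rather than a numeric limit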;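 further: potency means the concentration at half of the fitted maximal effect; cells exposed to compound for 40 hours at 37 °C before reading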). The settings on record: qHTS. In outline:
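HEK293 cells in complete medium were exposed to compound for 40 hr at 37 °C, then cellular ATP was read by CellTiter-Glo luminescence. Data were normalized to DMSO (basal) and 100 uM tamoxifen (100% inhibition), and AC50 came from Hill fits.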

Assay [9] can be described thus: Cell Viability - MRC5 (AID 434).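 Further: potency means the concentration at half of the fitted maximal effect; potency reflects cytotoxicity seen as loss of intracellular ATP.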 The settings on record: MRC5 lung fibroblast viability, qHTS. In outline: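 qHTS cytotoxicity in human lung fibroblast MRC5 cells; 40 hr treatment, 37 °C; cellular ATP by luciferase luminescence; DMSO = 0%, 100 uM tamoxifen = 100% inhibition; Hill-fit AC50.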
The nature of assay [10]: Cell Viability - SK-N-SH (AID 435).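 Further: potency means the concentration at half of the fitted maximal effect; compound exposure lasted 40 h at 37 °C.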 The settings on record: SK-N-SH neuroblastoma cell viability qHTS. A digest of the protocol: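 SK-N-SH human neuroblastoma cells (1500/well) were exposed to compounds in complete medium for 40 h at 37 °C, and intracellular ATP was then measured by CellTiter-Glo luminescence. AC50 was taken from Hill fits, normalized to DMSO and 100 uM tamoxifen.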

Glucocorticoid receptor (Homo sapiens), sequence (P04150 whole entry, looked up): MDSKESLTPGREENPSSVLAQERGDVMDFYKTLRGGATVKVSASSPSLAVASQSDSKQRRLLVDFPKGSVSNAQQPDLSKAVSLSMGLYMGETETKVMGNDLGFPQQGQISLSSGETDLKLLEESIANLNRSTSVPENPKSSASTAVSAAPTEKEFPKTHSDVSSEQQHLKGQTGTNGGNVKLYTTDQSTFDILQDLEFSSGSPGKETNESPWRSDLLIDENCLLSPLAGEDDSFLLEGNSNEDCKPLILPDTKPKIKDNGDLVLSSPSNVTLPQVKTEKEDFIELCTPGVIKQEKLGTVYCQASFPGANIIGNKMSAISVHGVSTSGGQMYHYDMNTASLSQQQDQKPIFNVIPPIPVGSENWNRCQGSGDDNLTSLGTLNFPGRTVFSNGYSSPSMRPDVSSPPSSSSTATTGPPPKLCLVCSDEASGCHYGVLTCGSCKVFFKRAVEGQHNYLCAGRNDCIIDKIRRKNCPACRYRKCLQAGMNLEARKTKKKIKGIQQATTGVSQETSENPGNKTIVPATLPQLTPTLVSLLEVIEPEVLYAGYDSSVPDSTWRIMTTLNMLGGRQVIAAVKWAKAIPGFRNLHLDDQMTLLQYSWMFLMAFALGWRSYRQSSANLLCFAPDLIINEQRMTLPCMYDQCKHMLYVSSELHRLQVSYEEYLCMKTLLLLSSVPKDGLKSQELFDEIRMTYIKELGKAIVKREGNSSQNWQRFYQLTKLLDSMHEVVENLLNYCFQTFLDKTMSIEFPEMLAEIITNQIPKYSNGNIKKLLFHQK
Cytochrome P450 1A2 (Homo sapiens), sequence (P05177 whole entry, looked up): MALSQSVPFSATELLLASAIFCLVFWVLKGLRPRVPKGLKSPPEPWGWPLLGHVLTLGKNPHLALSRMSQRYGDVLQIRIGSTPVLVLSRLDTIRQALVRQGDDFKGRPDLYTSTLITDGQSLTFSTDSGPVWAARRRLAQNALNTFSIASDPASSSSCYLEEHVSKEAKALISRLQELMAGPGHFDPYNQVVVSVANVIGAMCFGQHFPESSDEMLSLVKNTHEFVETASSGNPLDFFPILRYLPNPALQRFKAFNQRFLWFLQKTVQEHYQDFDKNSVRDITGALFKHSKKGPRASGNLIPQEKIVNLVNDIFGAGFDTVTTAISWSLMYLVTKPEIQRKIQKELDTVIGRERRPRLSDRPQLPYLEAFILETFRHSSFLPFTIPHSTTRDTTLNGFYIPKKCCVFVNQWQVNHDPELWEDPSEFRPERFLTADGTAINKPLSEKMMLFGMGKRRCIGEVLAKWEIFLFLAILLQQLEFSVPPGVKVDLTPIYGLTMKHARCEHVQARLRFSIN

In the case of `Cc1ncsc1CCCl`, the Potency in [1] was 31.6 µM (active); in assay [2], > 46 µM.

Take `CCCCC/C=C\C/C=C\C/C=C\C/C=C\CCCC(=O)NCC(=O)O`: the molecule was classed as inactive in [3]. For the same molecule, the Potency entry in assay [1] is “inactive”. Also, the activity change, negative = inhibition in assay [4] (at 38 µM (top of the series)) was -2.7%. Moreover, in assay [2], the Potency was > 46 µM.

For `C=CCN1C[C@H](C)N([C@H](c2ccc(C(=O)N(CC)CC)cc2)c2cccc(OC)c2)C[C@H]1C`, the Potency in assay [2] was > 46 µM.

For `C#C[C@]1(O)CC[C@H]2[C@@H]3CCC4=CC(=O)CC[C@]4(C)[C@H]3CC[C@@]21C`, the call in assay [3] and in assay [5] was inactive. In addition, in assay [4] (at 17.2 µM (top of the series)), the activity change, negative = inhibition is 2.09%. The Potency in assay [2] is 0.338 µM (active).

As for `C[C@]1(O)CC[C@H]2[C@@H]3CCC4=CC(=O)CC[C@]4(C)[C@@]3(F)[C@@H](O)C[C@@]21C`, the Potency in assay [6], in [7], in [8], in assay [9] and in [10] was > 92 µM throughout.

Consider `CCOC(=O)CC(SP(=S)(OC)OC)C(=O)OCC` (stereo not drawn), for which the Potency in assay [6], in [7], in [8] and in assay [9] was > 92 µM each time.

Take `COC(=O)C(c1ccccc1)C1CCCCN1` (stereo not drawn): the Potency in assay [6], in assay [7], in assay [8], in assay [9] and in assay [10] was > 92 µM each time.

`CCCC(C)(COC(N)=O)COC(N)=O`: the Potency in assay [6], in [7], in assay [8], in [9] and in assay [10] was > 92 µM in each case.

In the case of `NCCc1ccc(O)cc1`, in assay [3], the call was inactive. Besides, the Potency result in assay [1] is “inactive”. Besides, the Potency in assay [6] is > 92 µM; in assay [7], > 92 µM; in assay [8], > 92 µM; in assay [9], > 92 µM; in [10], > 92 µM; in [2], > 46 µM. Moreover, in assay [4] (at 38 µM (top of the series)), the activity change, negative = inhibition is 5.43%.

As to `CC(C)N(CCC(C(N)=O)(c1ccccc1)c1ccccn1)C(C)C` (stereo not drawn), the molecule was classed as inactive in assay [3] and in assay [5].

On to `CC(NC(C)(C)C)C(=O)c1cccc(Cl)c1` (stereo not drawn), for which the call in [3] and in assay [5] was inactive. The activity change, negative = inhibition in assay [4] (at 17.2 µM (top of the series)) was -27.5%. For the same molecule, the Potency in [2] is > 20.6 µM.

Regarding `C[C@]12CCC(=O)C=C1CC[C@@H]1[C@@H]2CC[C@@]2(C)[C@H]1CC[C@]2(C)O`, the Potency in assay [6] and in assay [9] was > 92 µM throughout.

For the molecule `CC(C)NC(C)C`, the Potency in assay [6], in assay [7], in [8], in assay [9] and in assay [10] was > 92 µM in each case.

Turning to `COc1ccc2c(c1)C13CCCC[C@@H]1C(C2)N(C)CC3` (stereo partly drawn), the molecule was classed as inactive in assay [3] and in assay [5]. The activity change, negative = inhibition in assay [4] (at 17.2 µM (top of the series)) is -1.88%. Besides, the Potency in [2] was > 20.6 µM.

In the case of `Oc1ccc(Cl)cc1`, the Potency in assay [6], in assay [7], in [8], in assay [9] and in assay [10] was > 92 µM in each case.

On to `Nc1ccccc1C(=O)O`, for which the Potency in [6], in assay [7], in [8], in [9] and in [10] was > 92 µM each time.

On to `COP(=S)(OC)Oc1ccc(SC)c(C)c1`, for which the Potency in [6], in assay [7], in assay [8], in [9] and in assay [10] was > 92 µM each time.

Consider `COc1cc(OC)c(OC)cc1C=O`, for which the Potency in assay [6], in assay [7], in [8], in assay [9] and in [10] was > 92 µM each time.

In the case of `O=c1oc2ccccc2c(O)c1Cc1c(O)c2ccccc2oc1=O`, the Potency in assay [1] was 12.6 µM (active). Further, the activity change, negative = inhibition in [4] (at 17.2 µM (top of the series)) is -5.31%.
